Measurements as given in PubChem BioAssay (NCATS).
Inconclusive results are not listed. The source made the active and inactive calls. Unless noted, calls come from the whole dose curve; as a rule, active = well fitted curve in the direction sought with a large enough effect; inconclusive = small, poorly fitted or top-dose-only effect, or another doubt; inactive = no such curve, though single readings can be large; an effect the other way counts as inactive or inconclusive.

Tests used:
[1] = AP1 Signaling Pathway (AID 357; active = well fitted curve in either direction with a large enough effect, not every such curve was filed as active;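 note: ME-180 reporter cells stimulated with EGF at its EC50 level; % is set by controls: 0 for no effect and ±100 for the full control effect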); conditions: ME-180 AP-1-bla reporter, EGF-induced, beta-lactamase ratio, 5 h; at 7.69 µM (top of the series) unless noted
Procedure, shortened: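 Cells are seeded overnight, exposed to compound titrations and an EC50 level of EGF for 5 hours at 37 °C, then loaded with CCF4 dye for 2.5 hours. Beta-lactamase activity under the AP-1 element is read as a blue/green ratio.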

[2] = target: Cytochrome P450 1A2 (Homo sapiens) (UniProt P05177); assay: p450-cyp1a2 (AID 410; calls by dose curve;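 note: -100% = full effect of reference inhibitor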)
Procedure, shortened: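 Inhibition was calculated relative to 57 uM furafylline (full inhibition). The reaction used human CYP1A2 at 20nM with Luciferin-ME at its Km, 100uM, driven by an NADPH-regenerating system for 60 min at room temperature.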

[3] = NFAT Signaling Pathway (AID 444; active = well fitted curve in either direction with a large enough effect, not every such curve was filed as active;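 note: carbachol stimulus at about its EC50 of 1 µM final; % is set by controls: 0 for no effect and ±100 for the full control effect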); conditions: Jurkat NFAT-bla M1, carbachol, beta-lactamase ratio, 5 h; at 7.69 µM (top of the series) unless noted
Procedure, shortened: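 Jurkat cells carrying an NFAT-driven β-lactamase reporter and co-transfected muscarinic M1 receptor were treated with compound plus carbachol (1 uM final, an EC50 level) for 5 h at 37 °C. CCF4 loading followed for 1 h at RT; 460/530 nm ratio gave %activity.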

[4] = target: Glucocorticoid receptor (Homo sapiens) (UniProt P04150); assay: GR-GFP Redistribution (AID 450;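 active = compounds whose dose series gives a full or clear partial fitted curve of increased nuclear translocation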; note: potency is the fitted concentration of half-maximal effect); conditions: U2OS GR-GFP nuclear translocation, laser cytometry, 2 h
[5] = target: Mitogen-activated protein kinase 10 (Mus musculus) (UniProt Q61831); assay: JNK3 AlphaScreen Assay (AID 530; active = well fitted curve in either direction with a large enough effect, not every such curve was filed as active;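 note: kinase came from lysate of stimulated human HepG2 cells; signal reports phosphorylation of biotinylated GST-cJun 1-79 at Ser73 with 10 µM ATP; % is set by controls: 0 for no effect and ±100 for the full control effect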)
Procedure, shortened: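 JNK3 came from HepG2 lysates pre-activated with IL-1beta and TNF-alpha and phosphorylated biotinylated GST-cJun (1-79) at 10 uM ATP, pH 7.6, room temperature. Compounds were titrated. AlphaScreen signal used anti-phospho-cJun (Ser73) antibody.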

[6] = target: 3',5'-cyclic-AMP phosphodiesterase 4B (Homo sapiens) (UniProt Q07343); assay: qHTS Assay for Inhibitors of PDE-IV (AID 607; active = well fitted activation curve with a large enough effect in the main read-out, with a control signal flat, not every such curve was filed as active; note: % of control where 0% means no effect)
Procedure, shortened: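 Cell-based read-out of cAMP via a modified cyclic nucleotide-gated channel and membrane potential dye (535/590 nm) in HEK293 cells expressing PDE4 endogenously. Compounds tested up to 22.9 uM final; 100 uM RO 20-1724 reference.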

[7] = Stat Signaling Pathway (AID 446; active = well fitted curve in either direction with a large enough effect, not every such curve was filed as active;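 note: ME-180 cervical cancer cells given 40 pM IL-6 alongside compound; SIE-controlled beta-lactamase reporter measured as 460/530 nm FRET emission ratio; % is set by controls: 0 for no effect and ±100 for the full control effect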); conditions: ME-180 SIE beta-lactamase reporter, IL-6 stimulated, 5 h; at 7.69 µM (top of the series) unless noted
Procedure, shortened: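 Reporter line: ME-180 cervical carcinoma, SIE-beta-lactamase. Treatment: compound with 40 pM IL-6, 5 hrs, 37 C, in low-serum OPTI-MEM with 10 mM HEPES pH 7.3. Detection: 460/530 nm fluorescence.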

[8] = target: Glucocorticoid receptor (Homo sapiens) (UniProt P04150); assay: GR-EFC Redistribution (AID 451; calls by dose curve; note: potency is the fitted concentration of half-maximal effect); conditions: CHO-K1 GR-EFC translocation, beta-gal luminescence, 2 h
Procedure, shortened: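 CHO-K1 cells stably expressing nuclear-localized β-gal enzyme acceptor and GR fused C-terminally to the enzyme donor fragment; ligand-driven nuclear translocation restores β-gal by complementation. Compounds titrated up to 46 uM final, 2 h at 37 °C; luminescence read.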

[9] = target: ATP-dependent 6-phosphofructokinase (Trypanosoma brucei brucei) (UniProt O15648); assay: qHTS Assay to Find Inhibitors of T. brucei phosphofructokinase: hit validation (AID 492961)
Procedure, shortened: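 Reaction: 0.1 M triethanolamine pH 8.0, 5 mM MgCl2, F6P 0.5 mM, ATP 0.1 mM, PFK 1.25 nM, 45 min RT. Read-out: ADP-Glo luminescence. Analysis: concentration-response fits, classed by r2 and efficacy.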

[10] = target: Luciferin 4-monooxygenase (Photinus pyralis) (UniProt P08659); assay: Biochemical firefly luciferase enzyme assay for NPC (AID 624030);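 note: purified P. pyralis luciferase at 10 nM with luciferin and ATP substrate; 0% = DMSO and -100% = full luciferase inhibition by PTC124 control; nearly all actives have a fitted effect of over 70% in size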
Procedure, shortened: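 Counter-screen for direct inhibition of the luciferase enzyme by approved-drug library compounds, run at 10 nM enzyme in 50 mM Tris acetate (final). Luminescence was read within 5 min of enzyme-buffer addition and normalized to PTC124 versus DMSO (0%).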

[11] = S16 Schwann cell PMP22 intronic element firefly luciferase assay (AID 624032); note: potency is the fitted concentration of half-maximal effect; nearly all actives have a fitted effect of over 30% in size
Procedure, shortened: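 Rat S16 Schwann cells stably carrying a PMP22 intronic element-driven Fluc reporter were seeded overnight, then exposed to compounds for 24 h at 37 °C. Luminescence was normalized to PTC124 (positive control) and DMSO (0% activity).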

7G8 = assay: qHTS profiling for inhibitors of Plasmodium falciparum proliferation (AID 504749); note: nearly all actives have a fitted effect of over 60% in size; note: potency is the fitted concentration of half-maximal effect;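 for activity, negative = inhibition: 0% = DMSO vehicle and full inhibition = artemisinin control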; conditions: P. falciparum in erythrocytes, SYBR Green DNA, 72 h; series mostly up to 28.7 µM
Procedure, shortened: (§1)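 P. falciparum-infected erythrocytes (0.3% parasitemia, 2.5% hematocrit final) were exposed to compounds for 72 h at 37 C in 5% CO2, then lysed with SYBR Green buffer overnight at room temperature; parasite DNA fluorescence was normalized to artemisinin and DMSO controls.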

ATS189 = assay: as above; conditions: P. falciparum in erythrocytes, SYBR Green DNA, 72 h; series mostly up to 28.7 µM
Procedure, shortened: as §1

CP192 = assay: as above; conditions: P. falciparum in erythrocytes, SYBR Green DNA, 72 h; series mostly up to 28.7 µM
Procedure, shortened: as §1

CP262 = assay: as above; conditions: P. falciparum in erythrocytes, SYBR Green DNA, 72 h; series mostly up to 28.7 µM
Procedure, shortened: as §1

CP335 = assay: as above; conditions: P. falciparum in erythrocytes, SYBR Green DNA, 72 h; series mostly up to 28.7 µM
Procedure, shortened: as §1

Dd2 = assay: as above; conditions: P. falciparum in erythrocytes, SYBR Green DNA, 72 h; series mostly up to 28.7 µM
Procedure, shortened: as §1

ECU = assay: as above; conditions: P. falciparum in erythrocytes, SYBR Green DNA, 72 h; series mostly up to 28.7 µM
Procedure, shortened: as §1

FAB9 = assay: as above; conditions: P. falciparum in erythrocytes, SYBR Green DNA, 72 h; series mostly up to 28.7 µM
Procedure, shortened: as §1

ICS = assay: as above; conditions: P. falciparum in erythrocytes, SYBR Green DNA, 72 h; series mostly up to 28.7 µM
Procedure, shortened: as §1

JCK = assay: as above; conditions: P. falciparum in erythrocytes, SYBR Green DNA, 72 h; series mostly up to 28.7 µM
Procedure, shortened: as §1

P93_24 = assay: as above; conditions: P. falciparum in erythrocytes, SYBR Green DNA, 72 h; series mostly up to 28.7 µM
Procedure, shortened: as §1

PC15 = assay: as above; conditions: P. falciparum in erythrocytes, SYBR Green DNA, 72 h; series mostly up to 28.7 µM
Procedure, shortened: as §1

PC49 = assay: as above; conditions: P. falciparum in erythrocytes, SYBR Green DNA, 72 h; series mostly up to 28.7 µM
Procedure, shortened: as §1

SC27B = assay: as above; conditions: P. falciparum in erythrocytes, SYBR Green DNA, 72 h; series mostly up to 28.7 µM
Procedure, shortened: as §1

TAB109 = assay: as above; conditions: P. falciparum in erythrocytes, SYBR Green DNA, 72 h; series mostly up to 28.7 µM
Procedure, shortened: as §1

TAB165 = assay: as above; conditions: P. falciparum in erythrocytes, SYBR Green DNA, 72 h; series mostly up to 28.7 µM
Procedure, shortened: as §1

W2 = assay: as above; conditions: P. falciparum in erythrocytes, SYBR Green DNA, 72 h; series mostly up to 28.7 µM
Procedure, shortened: as §1

Sequence of Glucocorticoid receptor (Homo sapiens) (P04150 whole entry, looked up, the tested form may be a part): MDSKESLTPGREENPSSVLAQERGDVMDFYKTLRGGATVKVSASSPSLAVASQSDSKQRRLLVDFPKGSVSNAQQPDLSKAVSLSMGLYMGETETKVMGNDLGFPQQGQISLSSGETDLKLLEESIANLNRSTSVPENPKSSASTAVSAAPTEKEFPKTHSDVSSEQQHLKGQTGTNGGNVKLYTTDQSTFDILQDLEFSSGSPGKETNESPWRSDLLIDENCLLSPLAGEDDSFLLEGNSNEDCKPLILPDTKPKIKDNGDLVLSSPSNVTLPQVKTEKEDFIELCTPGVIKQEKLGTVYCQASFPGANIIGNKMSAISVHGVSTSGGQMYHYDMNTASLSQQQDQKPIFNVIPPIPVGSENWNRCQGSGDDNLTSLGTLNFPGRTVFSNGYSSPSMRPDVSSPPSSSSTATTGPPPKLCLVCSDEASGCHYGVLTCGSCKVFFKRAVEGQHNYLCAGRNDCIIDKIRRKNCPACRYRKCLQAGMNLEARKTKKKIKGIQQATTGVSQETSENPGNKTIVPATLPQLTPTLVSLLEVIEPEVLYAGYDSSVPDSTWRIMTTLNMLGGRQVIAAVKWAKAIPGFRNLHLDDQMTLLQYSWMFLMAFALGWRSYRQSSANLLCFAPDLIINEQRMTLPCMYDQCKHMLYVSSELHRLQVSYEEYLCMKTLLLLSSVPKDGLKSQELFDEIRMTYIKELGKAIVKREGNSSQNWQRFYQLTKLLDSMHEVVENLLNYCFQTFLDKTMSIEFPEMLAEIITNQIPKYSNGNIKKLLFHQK
Sequence of Cytochrome P450 1A2 (Homo sapiens) (P05177 whole entry, looked up): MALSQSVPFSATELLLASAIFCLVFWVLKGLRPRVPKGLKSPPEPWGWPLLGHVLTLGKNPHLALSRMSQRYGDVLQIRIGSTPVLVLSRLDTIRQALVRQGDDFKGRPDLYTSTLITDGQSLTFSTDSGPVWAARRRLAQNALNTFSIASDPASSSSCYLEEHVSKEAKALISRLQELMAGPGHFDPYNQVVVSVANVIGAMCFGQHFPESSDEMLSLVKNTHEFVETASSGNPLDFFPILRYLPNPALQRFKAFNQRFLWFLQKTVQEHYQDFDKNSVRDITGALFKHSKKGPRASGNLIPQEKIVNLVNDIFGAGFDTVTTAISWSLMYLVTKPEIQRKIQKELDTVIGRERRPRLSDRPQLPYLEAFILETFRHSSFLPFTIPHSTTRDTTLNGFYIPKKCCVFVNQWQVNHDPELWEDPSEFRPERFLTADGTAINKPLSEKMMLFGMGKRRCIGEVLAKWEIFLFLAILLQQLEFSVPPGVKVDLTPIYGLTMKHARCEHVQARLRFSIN
Sequence of 3',5'-cyclic-AMP phosphodiesterase 4B (Homo sapiens) (Q07343 whole entry, looked up): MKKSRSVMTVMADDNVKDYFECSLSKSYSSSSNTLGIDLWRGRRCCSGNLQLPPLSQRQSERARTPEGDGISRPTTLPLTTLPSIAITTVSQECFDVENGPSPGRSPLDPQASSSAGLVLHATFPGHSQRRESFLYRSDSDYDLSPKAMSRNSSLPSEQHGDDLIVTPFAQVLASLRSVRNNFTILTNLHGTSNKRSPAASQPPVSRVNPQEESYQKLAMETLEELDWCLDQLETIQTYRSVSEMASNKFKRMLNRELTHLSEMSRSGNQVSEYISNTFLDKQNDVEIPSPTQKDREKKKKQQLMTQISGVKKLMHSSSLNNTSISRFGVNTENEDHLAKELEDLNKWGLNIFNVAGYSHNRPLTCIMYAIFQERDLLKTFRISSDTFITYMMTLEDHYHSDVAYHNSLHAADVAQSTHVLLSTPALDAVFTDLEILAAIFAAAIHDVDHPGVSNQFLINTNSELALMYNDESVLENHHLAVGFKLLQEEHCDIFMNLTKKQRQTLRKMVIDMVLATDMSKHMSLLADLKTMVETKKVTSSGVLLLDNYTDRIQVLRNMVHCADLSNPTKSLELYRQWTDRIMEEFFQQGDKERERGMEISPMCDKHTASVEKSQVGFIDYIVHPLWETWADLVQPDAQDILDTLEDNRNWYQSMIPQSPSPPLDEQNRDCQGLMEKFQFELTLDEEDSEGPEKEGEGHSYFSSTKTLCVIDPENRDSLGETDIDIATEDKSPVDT
Sequence of ATP-dependent 6-phosphofructokinase (Trypanosoma brucei brucei) (O15648 whole entry, looked up): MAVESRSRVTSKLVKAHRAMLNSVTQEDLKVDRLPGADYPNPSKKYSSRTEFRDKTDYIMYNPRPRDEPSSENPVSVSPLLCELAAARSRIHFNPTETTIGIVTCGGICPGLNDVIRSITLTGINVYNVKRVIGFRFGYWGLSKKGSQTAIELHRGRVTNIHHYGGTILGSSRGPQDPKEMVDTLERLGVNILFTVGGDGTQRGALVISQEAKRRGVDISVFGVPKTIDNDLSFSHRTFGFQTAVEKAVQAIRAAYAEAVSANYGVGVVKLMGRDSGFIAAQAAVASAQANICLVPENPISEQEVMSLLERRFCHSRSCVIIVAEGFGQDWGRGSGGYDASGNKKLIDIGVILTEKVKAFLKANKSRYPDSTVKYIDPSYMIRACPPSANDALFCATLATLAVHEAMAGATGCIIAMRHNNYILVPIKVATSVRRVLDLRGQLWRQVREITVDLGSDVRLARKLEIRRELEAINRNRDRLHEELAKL
Sequence of Luciferin 4-monooxygenase (Photinus pyralis) (P08659 whole entry, looked up): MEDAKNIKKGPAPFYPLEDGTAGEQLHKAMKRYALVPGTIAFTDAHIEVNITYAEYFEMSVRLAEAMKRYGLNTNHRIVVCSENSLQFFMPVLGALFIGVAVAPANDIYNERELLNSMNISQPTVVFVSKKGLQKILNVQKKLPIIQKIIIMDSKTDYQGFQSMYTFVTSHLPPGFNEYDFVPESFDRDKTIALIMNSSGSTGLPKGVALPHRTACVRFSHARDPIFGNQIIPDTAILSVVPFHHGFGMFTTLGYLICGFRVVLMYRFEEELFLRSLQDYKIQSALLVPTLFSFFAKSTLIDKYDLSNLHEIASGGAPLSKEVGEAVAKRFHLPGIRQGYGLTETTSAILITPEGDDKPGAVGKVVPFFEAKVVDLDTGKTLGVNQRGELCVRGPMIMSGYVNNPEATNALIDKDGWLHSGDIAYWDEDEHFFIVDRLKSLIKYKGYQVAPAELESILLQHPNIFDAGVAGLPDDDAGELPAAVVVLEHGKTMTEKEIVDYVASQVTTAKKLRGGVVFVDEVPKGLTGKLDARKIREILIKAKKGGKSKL

C[N+]1(CCC[N+]2(C)C[C@H]3[C@H](C2)[C@H]2C=C[C@@H]3CC2)CCOCC1 (stereo partly drawn)
inactive: activity change, negative = inhibition [1] 0.978% | Potency [2] | activity change, negative = inhibition [3] 1.42% | Potency [4] > 46 µM | Potency [5] | Potency [6]

C=C(NC(=O)C(=C)NC(=O)c1csc(C2=N[C@@H]3c4csc(n4)[C@@H]4NC(=O)c5csc(n5)[C@@H]([C@](C)(O)[C@H](C)O)NC(=O)[C@@H]5CSC(=N5)/C(=C/C)NC(=O)[C@@H]([C@H](C)O)NC(=O)c5csc(n5)[C@]3(CC2)NC(=O)[C@@H](C)NC(=O)C(=C)NC(=O)[C@@H](C)NC(=O)[C@@H]([C@@H](C)CC)N[C@H]2C=Cc3c([C@H](C)O)cc(nc3[C@@H]2O)C(=O)O[C@H]4C)n1)C(N)=O
inactive: activity change, negative = inhibition [1] -15.7% [at 17.2 µM] | Potency [2] | activity, negative = inhibition [7] -4.53% [at 17.2 µM] | Potency [4] > 20.6 µM | Potency [8] > 20.6 µM | Potency [5] | Potency [6] | outcome [9] | outcome [10] | Potency (ATS189) | Potency (CP192) | Potency (CP262) | Potency (ECU) | Potency (FAB9) | Potency (JCK) | Potency (PC15) | Potency (PC49) | Potency (SC27B)
active: Potency [11] 8.7 µM | Potency (7G8) 3.16 µM | Potency (CP335) 2.28 µM | Potency (Dd2) 1.12 µM | Potency (ICS) 3.16 µM | Potency (P93_24) 1.78 µM | Potency (TAB109) 0.398 µM | Potency (TAB165) 2.82 µM | Potency (W2) 1.61 µM
